# Source: PubChem BioAssay (National Center for Advancing Translational Sciences (NCATS))
# LmPK inhibitor – LmPK (Leishmania mexicana) enzyme inhibition | 290,000 tested, 0.37% active | purified LmPK, Kinase-Glo ATP luminescence, 1 h | Q27686 | Potency, µM (top dose mostly 57.5 µM), for inactives: at the highest dose activity change, negative = inhibition, actives largely listed as inhibitors; also: potency is read from the fitted curve at half-maximal effect; % is scaled to controls: 0 for no effect and ±100 for the full control effect
# Target sequence (Q27686 whole entry, looked up): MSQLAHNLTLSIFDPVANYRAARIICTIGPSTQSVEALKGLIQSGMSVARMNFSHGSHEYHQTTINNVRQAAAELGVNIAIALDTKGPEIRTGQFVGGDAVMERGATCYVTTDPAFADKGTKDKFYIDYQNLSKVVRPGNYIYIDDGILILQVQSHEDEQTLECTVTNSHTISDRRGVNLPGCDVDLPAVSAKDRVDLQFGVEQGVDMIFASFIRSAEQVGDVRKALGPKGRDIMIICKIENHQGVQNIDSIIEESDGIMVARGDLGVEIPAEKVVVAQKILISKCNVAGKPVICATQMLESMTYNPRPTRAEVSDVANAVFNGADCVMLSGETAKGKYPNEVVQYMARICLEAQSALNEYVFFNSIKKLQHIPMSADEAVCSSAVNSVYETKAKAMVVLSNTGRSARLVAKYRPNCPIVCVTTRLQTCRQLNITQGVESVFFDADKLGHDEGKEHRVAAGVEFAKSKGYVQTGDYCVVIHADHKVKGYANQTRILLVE
#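 Purified LmPK (0.1 nM) with 0.5 mM PEP and 0.1 mM ADP in imidazole buffer pH 7.2 with MgCl2/KCl, 1 h at room temperature. ATP formed was read by luciferase luminescence and normalized to no-enzyme and uninhibited controls.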
# CHX counter – affects cycloheximide protein synthesis inhibition readout, counter-screen; cell reporter, cycloheximide protein synthesis inhibition counterscreen; max response, %; 300,000 tested, 12% active; AID 2314; in the data active = max response mostly above about 13%, no sharp cut-off; inactive = mostly below about 14%; also: read at 38.3 µM for the half of the compounds with a filed dose; 0% is about no effect
# Shiga toxin inh – inhibitors of Shiga toxin in Vero cells. Vero cells, Shiga toxin protein synthesis inhibition reporter. inhibition, % at 38.7 µM. 290,000 tested, 9.2% active. AID 2315; in the data active = inhibition mostly above about 28%, no sharp cut-off; inactive = mostly below about 43%; also: 0% is about no effect
# Giardia FBPA inh – inhibitors of Giardia lamblia fructose-1,6-bisphosphate aldolase. A8B2U2. purified Giardia FBPA. Potency, µM (top dose mostly 59.6 µM), without a hit: at the top dose activity, negative = inhibition, most hits filed as inhibitors. 290,000 tested, 0.71% active. AID 2451; also: potency is read from the fitted curve at half-maximal effect; % is scaled to controls: 0 for no effect and ±100 for the full control effect; nearly all actives have a fitted effect of over 55% in size
#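 Giardia FBPA (40 nM reagent) was preincubated 10 min at RT with compound (up to 57.5 uM final), then substrate plus GAPDH/TPI/NAD/arsenate coupling system with diaphorase/resazurin was added; resorufin fluorescence (525/598 nm) was read after 20 min.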
# TbPYK inhibitor – blocks Trypanosoma brucei pyruvate kinase. Q57TT1. TbPYK enzyme, Kinase-Glo Plus ATP luminescence, 45 min. Potency, µM (doses to about 76.8 µM), for the others: at the top dose activity, negative = inhibition, usual class: inhibitors. 410,000 tested, 0.12% active. AID 624173; also: potency is read from the fitted curve at half-maximal effect; % is scaled to controls: 0 for no effect and ±100 for the full control effect; nearly all actives have a fitted effect of over 50% in size
#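 Screened from lowest to highest concentration, compounds were pinned into TbPYK/substrate mixtures, and ADP (130 uM final) was added. Plates sat at room temperature for 45 min prior to Kinase-Glo Plus detection by luminescence.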
# RE007 growth inh – less growth of the S. pombe RE007 Vpr strain | S. pombe RE007 Vpr strain, BacTiter-Glo ATP luminescence, 24 h | Potency, µM (highest dose often 92.2 µM), inactives show at the top dose activity change, negative = less growth, actives largely listed as inhibitors | 360,000 tested, 0.21% active; active = well fitted falling curve with a large enough effect; also: potency is read from the fitted curve at half-maximal effect; % is scaled to controls: 0 for no effect and ±100 for the full control effect; nearly all actives have a fitted effect of over 50% in size
#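 Fission yeast strain RE007, carrying one chromosomally integrated HIV-1 vpr copy, was seeded at OD 0.01 in PMG+AL medium with 23 nL pinned compound. After 24 h at 30 °C and 99% humidity, viability was read by BacTiter-Glo luminescence.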
# An asterisk follows results filed as active; ? = inconclusive; · = no result given; [ ] = remark or other dose. Shown is part of a subset that was picked to be rich in hits. Unless noted, calls follow the shape of the dose curve; as a rule, active = well fitted curve in the direction sought with a large enough effect; inconclusive = small, poorly fitted or top-dose-only effect, or another doubt; inactive = no such curve, though single readings can be large; an effect the other way counts as inactive or inconclusive.
SMILES,LmPK inhibitor,CHX counter,Shiga toxin inh,Giardia FBPA inh,TbPYK inhibitor,RE007 growth inh
O=[N+]([O-])c1ccc(O)c(C=NNc2ccc(S(=O)(=O)O)cc2)c1,·,·,·,·,0%,-20%
O=C(NCCc1ccc(Cl)cc1)c1ccc2c(c1)OCCO2,0%,42*,·,-2%,-2%,53%
COc1ccc(O)c(C(=O)C2c3ccccc3C(=O)N2c2ccc(C)cc2)c1 (stereo unspecified),-21%,44*,81*,?,?,-1%
CCCCNC(=O)/C=C1\Sc2ccccc2NC1=O,-3%,23,13,5%,1%,0%
O=[N+]([O-])c1nn(-c2ccccc2)n(O)c1=NCc1ccc2c(c1)OCO2,9%,30*,54*,-1%,-2%,-9%
CCNC(=O)NC(=O)COc1ccccc1C#N,-13%,36*,81*,7%,8%,-13%
CCSc1nnc(NC(=O)c2cccnc2Cl)s1,-3%,28*,54*,-9%,2%,-15%
CC(=O)c1ccc(N2CCN(C(=O)CCS(=O)(=O)c3ccc4c(c3)NC(=O)CS4)CC2)cc1,-7%,44*,55*,·,3%,-1%
CC(Sc1ccccn1)C(=O)Nc1ccc(S(N)(=O)=O)cc1 (stereo unspecified),3%,1,-1,0%,3%,0%
Cc1ccc(-n2cc3c(=O)n(C)c(=O)n(C)c3c2)cc1C,3%,21*,36,?,2%,0%
O=C(CCC(=O)N1CCN(c2ccc(F)cc2)CC1)c1ccc(F)cc1,-1%,5,7,-2%,1%,1%
COC(=O)[C@@]1(Cc2ccccc2)[C@H]2c3cc(C(=O)N4CCCC4)n(CCN4CNCC4=O)c3C[C@H]2CN1C(=O)c1ccccc1,·,·,·,0%,·,·
O=C(Nc1nc2ccc(Cl)cc2s1)c1ccc(Br)o1,-6%,34*,87*,1%,4%,-13%
CCN(CC)c1ccc(/C=C2\NC(=O)NC2=O)cc1,2%,14,24,-9%,-5%,10%
CCC1=C2CC[C@H]3C(=O)N(c4ccccc4)C(=O)[C@H]3[C@H]2[C@@]2(Cc3ccccc3)C(=O)N(CC(=O)OC)C(=O)N2C1=O,·,·,·,5%,·,·
CCOC(=O)c1ccc(Nc2ncnc3c2cnn3C)cc1,0%,0,6,3%,-1%,-2%
N#CCc1ccc(NC(=O)Nc2cccc(Cl)c2)cc1,4%,32*,71,1%,-3%,13%
O=C(CSc1ncnc2c1oc1ccccc12)N1CCN(c2ccccc2)CC1,·,·,·,·,·,7%[3.69 µM]
COC(=O)c1sc2cccc(F)c2c1S(=O)(=O)NCc1ccc(F)cc1,·,·,·,·,-10%,·
CC(C)Oc1ccc(C(=O)N(Cc2ccc(N(C)C)cc2)C2CCS(=O)(=O)C2)cc1 (stereo unspecified),·,·,·,·,4%,·
Cc1cccc(OCc2nc(-c3nonc3N)no2)c1C,4%,56*,53*,-2%,7%,10%
COc1ccnc(CSC(N)=Nc2ccc(F)cc2)c1,0%,31*,66*,?,?,?
CCn1cnc2cc(NC(=O)c3ccc(C)cc3)ccc21,-9%,44*,49*,?,-2%,-12%
Cc1ccc(-c2noc(-c3nnn(CC(=O)Nc4cccc(C(F)(F)F)c4)c3N)n2)cc1,·,·,·,·,1%,·
COc1ccc(/C=C(\C#N)C(=O)OCC(=O)Nc2ccc(C(C)(C)C)cc2)cc1,2%,11*,21,-14%,8%,8%
Cc1cc(C(=O)N2CCC(Cc3ccccc3)CC2)c(C)o1,-5%,-3,-6,-4%,1%,3%
CN(C)c1ccc(/C=C/C(=O)c2cccnc2)cc1,-29%,42*,72*,-3%,-5%,-29%
Cc1ccc2sc(-c3ccc(NC(=O)c4cc(-n5cnnc5)ccc4Cl)cc3)nc2c1,-8%,62*,134*,17%,16%,1%
CC(=O)N1CC=CC1(CC(C)C)C(=O)NCCN1CCOCC1 (stereo unspecified),-5%,34*,55*,7%,5%,5%
COc1cc(/C=C/C(=O)c2ccc(C)c([N+](=O)[O-])c2)cc(OC)c1O,-3%,-1,-6,-12%,-22%,-23%
